ChEMBL document CHEMBL4513216, “Probing the Open Global Health Chemical Diversity Library for Multistage-Active Starting Points for Next-Generation Antimalarials” (ACS Infect Dis, 2020)
The campaign covered roughly 69,000 compounds. About 8,600 (12%) showed an effect of 50% or more. For the sample, strong results were picked, then their nearest neighbours and some compounds at random.

Test system: Plasmodium berghei
Assay: Screen against P. berghei liver stage (PbLuc), transformed with Luciferase, at 10uM
Format: functional, HepG2
Conditions: tested at 10 uM

| Structure (SMILES) | INHIBITION [%] |
| --- | --- |
| CCOC(=O)CN(C)Cc1cnc(C)s1 | 8.38 |
| O=C(CSCC1CC1)N1CCc2[nH]nc(COc3ccccc3)c2C1 | 11.9 |
| CNc1cc(C2CN(Cc3scnc3C)CCO2)nc(C)n1 (stereo unspecified) | -26.2 |
| CN(CCCc1ccccc1)C(=O)CCc1nc(-c2nnc[nH]2)no1 | 22 |
| COCCC(=O)Nc1cnn(COc2ccc(F)cc2Cl)c1 | 50.4 |
| CCS(=O)(=O)N1CCCn2nnc(CNC(C)=O)c2C1 | 52.1 |
| CC[C@@H]1N(Cc2ccc(OC)cc2)CCC[C@]12CCC(=O)N2CCOC | -5.31 |
| O=C(c1ccc(-n2cccn2)nc1)N1CCC(c2ccc(O)cc2)CC1 | 50.1 |
| COCC(=O)N1CCCC1c1csc(Nc2cnccn2)n1 (stereo unspecified) | 44.1 |
| Cc1ccc2c(c1)C(=O)NCC1(CCN(C(=O)c3cnccn3)CC1)O2 | -32.2 |
| CC(=O)N[C@@H]1CN(c2nc(CO)cs2)C[C@H]1c1ccc(C)o1 | 65.6 |
| c1ccc(CNc2ncc(CN3CCCN4CCC[C@H]4C3)cn2)cc1 | 30.3 |
| CC(CNC(=O)c1cc(C2CC2)on1)N1CCc2ccccc21 (stereo unspecified) | -51.5 |
| COc1ccc(C)cc1-c1[nH]c2ccccc2c1C(=O)O | 3.52 |
| Cc1ccnc(C2CCCN2C(=O)CN(C)C)n1 (stereo unspecified) | -16.5 |
| CC(=O)N1CCCn2nc(CNC(=O)N3CCCCC3)cc2C1 | 14.3 |
| NC(=O)C1(CNC(=O)CCc2ccc(Cl)s2)CCOCC1 | 13.8 |
| CNC(=O)c1sccc1S(=O)(=O)NC | 46.6 |
| Cc1nc(CCNC2CCN(Cc3ccccc3)C2)sc1C (stereo unspecified) | 40.5 |
| Cc1nnc(NCCC(=O)NCc2ccccc2)c(C#N)c1C | 12.3 |
| Cc1ncsc1C(=O)NC1CCN(Cc2cccc3c2OCCO3)CC1 | 33.8 |
| CN1CCC2(CC1)C(=O)N(CC1CC1)c1ccccc12 | 14.1 |

| Structure (SMILES) | INHIBITION [%] |
| --- | --- |
| Cc1nc(CN2CCCC2c2noc(C3CC3)n2)oc1C (stereo unspecified) | 49.35 |
| c1coc(-c2nc(CNC3CCC4(CCNCC4)CC3)no2)c1 | 33.1 |
| Cc1occc1C(=O)N1CCC2(CCN(C(=O)c3cccnc3)C2)CC1 | 28.5 |
| CC(CCN1CCCn2nc(CNS(C)(=O)=O)cc2C1)c1ccccc1 (stereo unspecified) | 27.6 |
| Cc1nc(NS(=O)(=O)c2ccc(F)c(Br)c2)no1 | 10.6 |
| Cc1nc(C2CCCN2Cc2nc(C3CC3)no2)no1 (stereo unspecified) | 26.9 |
| CC1CCN(C(=O)CN(Cc2ccco2)C2CC2)CC1 | 37 |
| Cc1noc(C)c1CN1CCO[C@H]2CN(C(=O)C3CCOCC3)C[C@H]21 | 29.4 |
| CC(Cn1cc(Br)cn1)C(=O)Nc1ccc(Br)cn1 (stereo unspecified) | 81 |
| Cc1ccc(C(NC(=O)CN2CCc3c(ncn3C)C2)C2CC2)cc1 (stereo unspecified) | 6.99 |
| COc1cc(/C=C/c2ncc(C(=O)O)s2)cc(Cl)c1OC | 41.5 |
| c1cnc(N2CCCC3(CCN(CC4CCC4)C3)C2)nc1 (stereo unspecified) | 55.5 |
| COc1cc(C)cc(OC)c1C(C(=O)O)N(C)Cc1c(C)nn(C)c1C (stereo unspecified) | 9.56 |
| CC(=O)NCCNC(=O)CN1CCOC(Cn2cc(C)cn2)C1 (stereo unspecified) | 25.6 |
| Cc1cnn(CC(C)NCc2ccc(OCc3ccncc3)cc2)c1 (stereo unspecified) | 54.6 |
| N#CCCCN1CCCC1Cc1ccccc1 (stereo unspecified) | 53.6 |
| CCc1cnc2c(c1Nc1ccc(C)c(F)c1)c(=O)n(C)c(=O)n2C | 53.1 |
| Cc1ccc(NC2CCN(C(=O)CCc3c(C)noc3C)CC2)nn1 | 7.12 |
| CCc1nc(Cn2c(=O)c3c(C(F)(F)F)cc(C)nc3n2C)no1 | 10.5 |
| Cc1nocc1C(=O)N1CCCC2(CCN(c3ccsc3)C2=O)C1 (stereo unspecified) | -107 |
| O=C(c1cc(-c2cn[nH]c2)nc2ccc(F)cc12)N1CCSCC1 | 51.8 |
| COc1cc(C(=O)N(CCC#N)Cc2ccccn2)cc(OC)c1C | 7.9 |

| Structure (SMILES) | INHIBITION [%] |
| --- | --- |
| COCCCNC(=O)CN(C)C(=O)CN(C)c1ccc(C#N)cn1 | -12.1 |
| O=C(Cc1ccc2c(c1)CCO2)N1CCN(c2nccs2)CC1 | 9.14 |
| COC(=O)c1sccc1S(=O)(=O)N1CCC(Oc2ncccc2Cl)CC1 | 38.5 |
| CN(C)C(=O)CCC[S+]([O-])Cc1cc(Cl)ccc1Cl (stereo unspecified) | 57.3 |
| COC[C@H]1CC[C@H]2[C@H](CCN2S(=O)(=O)Cc2ccccc2)O1 | -34.6 |
| CC(C)OCc1nn(C)c2c1CCN(CC1CC1)C2 | 32.5 |
| CN(Cc1ccccn1)CC1CCCN1c1cccnn1 (stereo unspecified) | -8.11 |
| COCC(=O)N1CCCCC1c1nc(N(C)C)ncc1-c1cc(C)no1 (stereo unspecified) | 17.435 |
| COc1ccccc1OC1CCN(C(=O)CCCN2CCOCC2)CC1 | 23.8 |
| O=C(C1CCCC1)N1CCC(c2ncc3c(n2)CCNC3)C1 (stereo unspecified) | -32.2 |
| COCC(=O)NCC1CCN(Cc2ccsc2)CC1 | -6.67 |
| CCN(C(=O)c1ccc2nnc(C3CCN(S(C)(=O)=O)C3)n2c1)C(C)C (stereo unspecified) | 33.1 |
| O=C1COC2(CCN(Cc3cccnc3)CC2)CN1c1ccccc1 | 48.4 |
| Cc1ccc2c(c1)C(N1CCOCC1)CC21CCNCC1 (stereo unspecified) | 38.5 |
| CCN(Cc1nccn1C)C1CCN(c2ccccc2)C1=O (stereo unspecified) | 42.6 |
| CC[C@H]1N(Cc2ccco2)CCC[C@]12CCC(=O)N2C | 1.34 |
| CC(=O)N1CCCC(c2ccc(C(N)=O)cn2)C1 (stereo unspecified) | 40 |
| O=C1CC2(CCN(Cc3ccoc3)C2)CN1c1cncnc1 (stereo unspecified) | 43.9 |
| Cn1cc(N2CC3(CCN(C(=O)c4cccn4C)CC3)OCC2=O)cn1 | 73 |
| COc1ccccc1C(=O)N(C)C1CCN(c2ccccn2)CC1 | 19.5 |
| COc1ccc(C(C)=O)cc1CN1CCn2cccc2C1C (stereo unspecified) | 58.5 |
| CC(=O)N1CCC(c2nc3ccc(-c4ccnn4C)cn3n2)CC1 | 38.2 |

| Structure (SMILES) | INHIBITION [%] |
| --- | --- |
| CC(C)c1nc(CN(C)C(=O)C(O)c2ccc(Cl)cc2)cs1 (stereo unspecified) | -15.6 |
| Cc1noc(C)c1CNC(=O)Nc1ccc(N2CCOC(C)C2)cc1 (stereo unspecified) | 5.94 |
| CCOCCCNc1nc(O)cc(C2CC(=O)N(C)C2)n1 (stereo unspecified) | 56.9 |
| COc1cnc(N2CCN(C)CC2)nc1-c1ccnn1C | 20.8 |
| CCOc1ncnc2c1CCN(C(=O)CN(C)C)CC2 | 42.3 |
| CCc1c(C)nn(CCN2CC3(CCOC3)CCC2=O)c1C (stereo unspecified) | 44.3 |
| Cc1noc(CC2CCN(C(=O)C(c3ccccc3C)N(C)C)CC2)n1 (stereo unspecified) | -21.1 |
| Cc1nc(CN2CCc3ncnc(C4CCOC4)c3CC2)cs1 (stereo unspecified) | -33 |
| CC(C)(C)n1ncc(C(=O)NCCCC(N)=O)c1C(F)(F)F | 26.9 |
| CO[C@H]1CN(Cc2nc3ccccc3n2C)C[C@@]12CCCO2 | 25.64 |
| CC(NCC(N)=O)c1c(F)cccc1Cl (stereo unspecified) | 67.1 |
| Cc1csc(CNC(=O)N(C)Cc2ccncc2)n1 | -53.6835 |
| CCc1cc(CNC(=O)N(C2CC2)C(C)c2ccco2)on1 (stereo unspecified) | 3.3 |
| Cc1ccoc1C(=O)N(CCN(C)C)Cc1ccccn1 | -31.4 |
| COCCN1CCCc2sc(C(=O)NCC3CCCO3)nc21 (stereo unspecified) | -50.8 |
| O=C(c1cccnc1)N1CCc2ncnc(C3CCOC3)c2CC1 (stereo unspecified) | 25.6 |
| Cc1cnn(CC2CCCN2CC(=O)NC2CCN(C3CC3)CC2)c1 (stereo unspecified) | -42.3 |
| Cc1ncsc1C(=O)N1CCN(CCC(C)C)CC1 | 53.7 |
| c1nc(CCC2CCCN2)cc(N2CCCCCC2)n1 (stereo unspecified) | 5.11 |
| COC(=O)N1CCC(NC(=O)c2cc(S(N)(=O)=O)ccc2C)CC1 | 14.6 |
| CN1CCN(Cc2nc3ccccc3[nH]2)[C@H]2CS(=O)(=O)C[C@H]21 | -1.64 |
| O=C(c1ccco1)N1C[C@H]2CCCN(CC3CCOCC3)[C@H]2C1 | 49.5 |

| Structure (SMILES) | INHIBITION [%] |
| --- | --- |
| CNS(=O)(=O)c1ccc(CN2CCCN(c3ccccc3)CC2)cc1 | 48.2 |
| O=C(c1cc(F)ccc1Br)N1CCN(C(=O)C2CC2)CC1 | 12.9 |
| CCOc1cc(CNCc2ncc[nH]2)c(Cl)cc1OC(C)C | 33.1 |
| CSc1ccc(C(CN)N2CCc3sccc3C2)cc1 (stereo unspecified) | 66.3 |
| Cc1ccsc1C(O)CNC(=O)Cc1ccc(S(=O)(=O)C(C)C)cc1 (stereo unspecified) | 25.3 |
| NC(=O)NC(=O)CCN1CCN(CC2CC2)c2ccccc21 | 62.4 |
| Cc1occc1CNC(=O)NCCN(C)C1CCCC1 | 16.8 |
| COCC1CC2(CCN(Cc3nc(C)cs3)CC2)CO1 (stereo unspecified) | 14.9 |
| O=C(C1CC=CC1)N1CCC2(CCN(Cc3cccc(F)c3)CC2)C1 | 59.8 |
| Cc1c(Cn2ccnc2-c2cc(CN(C)C)cs2)cnn1C | 23.5 |
| Cc1nn2c(N3CCC(C(N)=O)CC3)cc(-c3ccccc3)nc2c1C | 61.3 |
| Cc1cnn(C2CCCN(C(=O)Cc3c(C)nn(C)c3C)C2)c1 (stereo unspecified) | 53.9 |
| O=C(c1ccoc1)N(Cc1ccccn1)C1CC1 | -0.87 |
| OC[C@@H]1CCCN1c1nccc(-c2c[nH]nc2-c2ccncc2)n1 | -15.2 |
| Cc1cccc(C(=O)N2CC(=O)N(c3ccccc3Cl)CC2C)n1 (stereo unspecified) | 28.2 |
| C=C(C)COc1cccc(CNC(COC)c2ccnn2C)c1 (stereo unspecified) | 37.6 |
| Cc1n[nH]c(C)c1-c1cnc(C2CCN(S(C)(=O)=O)CC2)cn1 | 11.1 |
| CC(C)c1ccccc1OCCNC(=O)N1CCC(CC(N)=O)CC1 | 5.76 |
